For some of these results: Results with a measured potency or affinity are listed apart.
How the values were obtained:
[1] = target: Protein translocase subunit SecA (Escherichia coli (strain K12)) (UniProt P10408); experiment: Assay to Identify E. coli SecA ATPase Inhibitors; assay type: functional; design: scale not given: direction of the effect not stated beside the values; conditions: 30 µM
[2] = target: T1, Ubiquitin-activating enzyme e1, putative (Leishmania donovani (strain BPK282A1)) (UniProt E9BSI1); experiment: Leishmania donovani Ubiquitin Activating Enzyme (LdE1); assay type: functional; design: scale not given: direction of the effect not stated beside the values; conditions: 30 µM
T1 sequence (whole entry): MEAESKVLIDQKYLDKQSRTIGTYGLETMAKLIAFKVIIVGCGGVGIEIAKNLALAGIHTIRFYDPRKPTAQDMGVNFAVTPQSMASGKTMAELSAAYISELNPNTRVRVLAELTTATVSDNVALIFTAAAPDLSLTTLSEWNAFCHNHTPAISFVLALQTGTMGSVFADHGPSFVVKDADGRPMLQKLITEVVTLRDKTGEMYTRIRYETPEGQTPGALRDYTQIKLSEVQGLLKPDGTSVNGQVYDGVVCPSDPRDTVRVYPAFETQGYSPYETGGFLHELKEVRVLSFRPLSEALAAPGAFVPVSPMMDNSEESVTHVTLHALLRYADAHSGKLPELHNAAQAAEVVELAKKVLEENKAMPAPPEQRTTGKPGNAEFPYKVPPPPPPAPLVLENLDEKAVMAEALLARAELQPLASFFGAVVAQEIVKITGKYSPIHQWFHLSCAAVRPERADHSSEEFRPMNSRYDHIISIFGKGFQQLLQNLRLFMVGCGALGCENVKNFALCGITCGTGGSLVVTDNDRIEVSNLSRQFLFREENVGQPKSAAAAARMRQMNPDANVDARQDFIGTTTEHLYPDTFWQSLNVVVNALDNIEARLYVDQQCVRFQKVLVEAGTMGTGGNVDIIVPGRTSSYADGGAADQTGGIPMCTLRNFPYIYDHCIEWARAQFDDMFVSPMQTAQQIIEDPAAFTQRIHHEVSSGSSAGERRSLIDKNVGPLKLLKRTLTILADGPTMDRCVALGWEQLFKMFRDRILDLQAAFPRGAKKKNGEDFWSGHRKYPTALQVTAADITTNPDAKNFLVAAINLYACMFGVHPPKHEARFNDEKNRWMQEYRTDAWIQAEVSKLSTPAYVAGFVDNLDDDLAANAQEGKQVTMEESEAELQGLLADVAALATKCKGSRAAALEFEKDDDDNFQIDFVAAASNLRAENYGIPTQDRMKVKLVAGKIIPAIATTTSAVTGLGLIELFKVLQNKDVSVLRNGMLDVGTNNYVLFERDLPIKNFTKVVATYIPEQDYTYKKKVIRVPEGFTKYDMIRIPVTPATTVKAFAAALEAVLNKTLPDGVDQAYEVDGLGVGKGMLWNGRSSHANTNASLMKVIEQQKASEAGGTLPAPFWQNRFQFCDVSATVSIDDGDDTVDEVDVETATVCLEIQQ

[3] = target: AMP-activated protein kinase, AMPK (Homo sapiens) (UniProt P54646+O43741+P54619+Q9UGJ0+Q9Y478+Q13131+Q9UGI9); experiment: AMP-dependent Kinase enzyme assay. An in vitro enzyme assay that detects ADP turnover that is directly proportional to AMPK activity. This uses naive AMPK that is activated during the assay with MK-8722; assay type: functional; design: scale not given: direction of the effect not stated beside the values; conditions: 30 µM
[4] = target: Sialic acid-binding Ig-like lectin 9 (Homo sapiens) (UniProt Q9Y336); experiment: Hs-Siglec9 ALPHAscreen SOP 20170721; design: scale not given: direction of the effect not stated beside the values; conditions: 10 µM
Sialic acid-binding Ig-like lectin 9 (Homo sapiens), sequence (Q9Y336 whole entry): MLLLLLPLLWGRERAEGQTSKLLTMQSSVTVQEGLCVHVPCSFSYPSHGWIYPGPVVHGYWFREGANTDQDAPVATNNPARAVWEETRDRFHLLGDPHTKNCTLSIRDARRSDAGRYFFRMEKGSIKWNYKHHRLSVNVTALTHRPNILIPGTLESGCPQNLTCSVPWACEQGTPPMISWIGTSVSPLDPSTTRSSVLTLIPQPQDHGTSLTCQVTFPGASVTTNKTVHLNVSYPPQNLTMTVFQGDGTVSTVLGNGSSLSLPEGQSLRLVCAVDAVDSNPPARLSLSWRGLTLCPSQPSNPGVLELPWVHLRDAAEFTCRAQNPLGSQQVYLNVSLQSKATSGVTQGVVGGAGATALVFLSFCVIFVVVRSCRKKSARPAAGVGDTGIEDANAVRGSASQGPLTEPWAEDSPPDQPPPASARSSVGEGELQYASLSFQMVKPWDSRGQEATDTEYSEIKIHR

[5] = system: Trypanosoma cruzi; experiment: Trypanosoma cruzi phosphomannomutase and mannose-1-phosphate guanylyltransferase assay; assay type: functional; design: scale not given: direction of the effect not stated beside the values; conditions: 10 µM
[6] = target: T2, Arginase-2, mitochondrial (Homo sapiens) (UniProt P78540); experiment: in vitro enzyme assay to detect the production of urea directly proportional to the activity of Arginase II; assay type: functional; design: scale not given: in the data most compounds retested in dose-response had high values
T2 sequence (whole entry): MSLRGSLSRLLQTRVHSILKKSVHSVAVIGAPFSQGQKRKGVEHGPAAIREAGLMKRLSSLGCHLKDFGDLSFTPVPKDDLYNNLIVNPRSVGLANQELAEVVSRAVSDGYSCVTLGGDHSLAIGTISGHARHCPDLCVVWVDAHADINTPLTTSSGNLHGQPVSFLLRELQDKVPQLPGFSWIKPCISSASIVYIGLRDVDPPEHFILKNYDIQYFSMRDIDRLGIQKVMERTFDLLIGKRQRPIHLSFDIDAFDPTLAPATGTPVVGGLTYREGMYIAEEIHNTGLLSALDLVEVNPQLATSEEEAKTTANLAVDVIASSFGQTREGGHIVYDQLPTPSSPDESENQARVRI

[7] = target: T3, Proteasome subunit beta (Trypanosoma cruzi) (UniProt O96673); experiment: Trypanosoma cruzi proteasome chymotrypsin-like activity (TcProtChymo) assay.; assay type: functional; design: scale not given: in the data most compounds retested in dose-response had high values; conditions: 9.37 µM
T3 sequence (whole entry): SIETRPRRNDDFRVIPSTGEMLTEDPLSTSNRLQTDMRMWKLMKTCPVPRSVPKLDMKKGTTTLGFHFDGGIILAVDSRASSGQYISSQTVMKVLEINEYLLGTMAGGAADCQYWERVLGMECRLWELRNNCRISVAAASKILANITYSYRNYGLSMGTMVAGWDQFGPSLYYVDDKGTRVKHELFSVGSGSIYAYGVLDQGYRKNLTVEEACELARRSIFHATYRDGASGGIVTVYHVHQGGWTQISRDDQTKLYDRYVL

[8] = species on record: Homo sapiens; experiment: To identify inhibition of the IFN signalling (Jak-Stat) pathway via expression of an eGFP reporter gene under the control of an IFN-stimulated response element (ISRE) containing MxA promoter.; assay type: functional; design: scale not given: direction of the effect not stated beside the values; conditions: 30 µM
[9] = target: T4, Tyrosyl-tRNA synthetase, putative (Trypanosoma cruzi (strain CL Brener)) (UniProt Q4DSP6); experiment: Trypanosoma cruzi tyrosyl tRNA synthetase (TcYRS) _High Tyrosine SOP; assay type: functional; design: scale not given: in the data most compounds retested in dose-response had high values; conditions: 30 µM
T4 sequence (whole entry): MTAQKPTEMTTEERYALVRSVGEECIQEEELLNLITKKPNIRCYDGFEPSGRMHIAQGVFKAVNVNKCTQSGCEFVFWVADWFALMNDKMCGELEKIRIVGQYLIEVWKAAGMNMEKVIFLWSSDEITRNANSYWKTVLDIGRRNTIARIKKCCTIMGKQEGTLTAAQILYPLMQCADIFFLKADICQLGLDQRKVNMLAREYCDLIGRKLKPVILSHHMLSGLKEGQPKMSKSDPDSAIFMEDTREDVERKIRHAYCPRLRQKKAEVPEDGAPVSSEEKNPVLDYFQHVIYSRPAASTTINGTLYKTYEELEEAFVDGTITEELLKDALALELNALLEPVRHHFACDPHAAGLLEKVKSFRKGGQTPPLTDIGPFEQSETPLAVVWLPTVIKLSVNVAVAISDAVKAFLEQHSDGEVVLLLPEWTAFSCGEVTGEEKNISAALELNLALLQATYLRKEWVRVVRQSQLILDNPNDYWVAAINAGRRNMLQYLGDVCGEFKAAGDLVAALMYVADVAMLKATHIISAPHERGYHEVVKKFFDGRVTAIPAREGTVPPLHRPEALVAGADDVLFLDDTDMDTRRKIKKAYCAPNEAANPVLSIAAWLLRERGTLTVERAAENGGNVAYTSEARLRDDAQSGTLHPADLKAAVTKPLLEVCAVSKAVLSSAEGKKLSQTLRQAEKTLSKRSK

[10] = target: T4, Tyrosyl-tRNA synthetase, putative (Trypanosoma cruzi (strain CL Brener)); experiment: Trypanosoma cruzi tyrosyl tRNA synthetase (TcYRS) SOP; assay type: functional; design: scale not given: direction of the effect not stated beside the values; conditions: 30 µM
[11] = target: Chromo domain-containing protein 1 (Saccharomyces cerevisiae (strain ATCC 204508 / S288c) (Baker's yeast)) (UniProt P32657); experiment: ScCHD-1 Enzyme Inhibition Assay; assay type: functional; design: scale not given: in the data most compounds retested in dose-response had high values; conditions: 30 µM
Chromo domain-containing protein 1 (Saccharomyces cerevisiae (strain ATCC 204508 / S288c) (Baker's yeast)), sequence (P32657 whole entry, the tested form may be a part): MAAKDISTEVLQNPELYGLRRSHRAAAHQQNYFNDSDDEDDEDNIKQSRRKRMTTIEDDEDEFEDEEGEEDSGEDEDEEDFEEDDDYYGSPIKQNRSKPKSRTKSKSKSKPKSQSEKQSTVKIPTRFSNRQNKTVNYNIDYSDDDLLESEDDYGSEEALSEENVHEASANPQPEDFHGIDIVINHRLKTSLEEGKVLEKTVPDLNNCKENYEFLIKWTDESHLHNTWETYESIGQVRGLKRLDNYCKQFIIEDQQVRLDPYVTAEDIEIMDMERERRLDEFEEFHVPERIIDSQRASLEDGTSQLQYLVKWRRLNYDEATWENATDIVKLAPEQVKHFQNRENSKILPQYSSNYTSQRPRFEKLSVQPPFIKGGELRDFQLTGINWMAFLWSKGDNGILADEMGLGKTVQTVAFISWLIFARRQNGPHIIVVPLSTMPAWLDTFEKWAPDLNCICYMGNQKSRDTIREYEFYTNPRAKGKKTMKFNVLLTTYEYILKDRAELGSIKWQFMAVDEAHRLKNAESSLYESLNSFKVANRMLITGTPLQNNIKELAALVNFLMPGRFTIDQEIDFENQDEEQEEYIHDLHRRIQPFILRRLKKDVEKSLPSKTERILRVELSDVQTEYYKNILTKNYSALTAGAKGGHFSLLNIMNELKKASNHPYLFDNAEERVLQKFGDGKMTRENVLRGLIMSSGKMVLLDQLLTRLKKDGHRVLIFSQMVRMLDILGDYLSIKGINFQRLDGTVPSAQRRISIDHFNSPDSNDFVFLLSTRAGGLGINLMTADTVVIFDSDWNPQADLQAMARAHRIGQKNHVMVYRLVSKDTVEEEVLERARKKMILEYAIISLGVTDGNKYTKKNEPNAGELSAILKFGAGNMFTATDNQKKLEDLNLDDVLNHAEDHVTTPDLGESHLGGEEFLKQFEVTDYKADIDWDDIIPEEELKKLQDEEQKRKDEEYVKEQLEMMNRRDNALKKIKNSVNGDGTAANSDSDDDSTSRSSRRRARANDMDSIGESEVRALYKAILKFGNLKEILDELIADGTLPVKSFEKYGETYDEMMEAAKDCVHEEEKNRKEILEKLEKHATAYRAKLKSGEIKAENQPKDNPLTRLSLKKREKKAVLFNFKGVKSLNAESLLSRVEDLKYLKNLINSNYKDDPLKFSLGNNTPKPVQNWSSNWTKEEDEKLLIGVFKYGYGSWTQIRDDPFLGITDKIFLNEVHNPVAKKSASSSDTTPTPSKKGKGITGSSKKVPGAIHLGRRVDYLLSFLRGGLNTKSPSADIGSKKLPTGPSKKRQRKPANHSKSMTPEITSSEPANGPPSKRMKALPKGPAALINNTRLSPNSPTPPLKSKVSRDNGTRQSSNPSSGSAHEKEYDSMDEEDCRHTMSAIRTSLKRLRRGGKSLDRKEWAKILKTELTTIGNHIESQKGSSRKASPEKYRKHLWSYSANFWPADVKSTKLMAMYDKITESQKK

[12] = target: T5, Methionyl-tRNA synthetase, putative (Leishmania donovani (strain BPK282A1)) (UniProt E9BF75); experiment: Leishmania donovani Methionine tRNA synthetase (LdMetRS):v7. Dose response assay; assay type: functional; design: conc 80 nM, time 150 minutes
T5 sequence (whole entry): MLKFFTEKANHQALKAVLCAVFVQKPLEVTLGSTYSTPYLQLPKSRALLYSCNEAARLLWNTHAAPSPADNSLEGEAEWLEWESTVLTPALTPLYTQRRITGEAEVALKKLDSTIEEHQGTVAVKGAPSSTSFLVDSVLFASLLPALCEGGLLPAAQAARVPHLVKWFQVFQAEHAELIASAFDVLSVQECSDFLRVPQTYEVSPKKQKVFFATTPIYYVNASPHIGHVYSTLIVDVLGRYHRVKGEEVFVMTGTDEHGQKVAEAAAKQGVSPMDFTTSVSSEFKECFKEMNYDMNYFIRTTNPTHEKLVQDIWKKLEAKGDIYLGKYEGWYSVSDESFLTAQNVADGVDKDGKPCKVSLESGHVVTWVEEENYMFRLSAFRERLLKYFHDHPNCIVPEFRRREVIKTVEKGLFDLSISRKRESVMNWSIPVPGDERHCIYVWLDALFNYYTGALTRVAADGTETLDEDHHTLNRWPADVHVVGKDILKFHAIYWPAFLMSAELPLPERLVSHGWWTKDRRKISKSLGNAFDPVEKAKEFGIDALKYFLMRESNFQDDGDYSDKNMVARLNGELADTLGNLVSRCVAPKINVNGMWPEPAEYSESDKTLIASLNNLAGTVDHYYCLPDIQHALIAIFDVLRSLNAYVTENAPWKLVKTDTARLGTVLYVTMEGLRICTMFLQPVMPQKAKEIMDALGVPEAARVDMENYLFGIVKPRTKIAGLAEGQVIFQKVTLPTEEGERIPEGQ

Protein translocase subunit SecA (Escherichia coli (strain K12)), sequence (P10408 whole entry): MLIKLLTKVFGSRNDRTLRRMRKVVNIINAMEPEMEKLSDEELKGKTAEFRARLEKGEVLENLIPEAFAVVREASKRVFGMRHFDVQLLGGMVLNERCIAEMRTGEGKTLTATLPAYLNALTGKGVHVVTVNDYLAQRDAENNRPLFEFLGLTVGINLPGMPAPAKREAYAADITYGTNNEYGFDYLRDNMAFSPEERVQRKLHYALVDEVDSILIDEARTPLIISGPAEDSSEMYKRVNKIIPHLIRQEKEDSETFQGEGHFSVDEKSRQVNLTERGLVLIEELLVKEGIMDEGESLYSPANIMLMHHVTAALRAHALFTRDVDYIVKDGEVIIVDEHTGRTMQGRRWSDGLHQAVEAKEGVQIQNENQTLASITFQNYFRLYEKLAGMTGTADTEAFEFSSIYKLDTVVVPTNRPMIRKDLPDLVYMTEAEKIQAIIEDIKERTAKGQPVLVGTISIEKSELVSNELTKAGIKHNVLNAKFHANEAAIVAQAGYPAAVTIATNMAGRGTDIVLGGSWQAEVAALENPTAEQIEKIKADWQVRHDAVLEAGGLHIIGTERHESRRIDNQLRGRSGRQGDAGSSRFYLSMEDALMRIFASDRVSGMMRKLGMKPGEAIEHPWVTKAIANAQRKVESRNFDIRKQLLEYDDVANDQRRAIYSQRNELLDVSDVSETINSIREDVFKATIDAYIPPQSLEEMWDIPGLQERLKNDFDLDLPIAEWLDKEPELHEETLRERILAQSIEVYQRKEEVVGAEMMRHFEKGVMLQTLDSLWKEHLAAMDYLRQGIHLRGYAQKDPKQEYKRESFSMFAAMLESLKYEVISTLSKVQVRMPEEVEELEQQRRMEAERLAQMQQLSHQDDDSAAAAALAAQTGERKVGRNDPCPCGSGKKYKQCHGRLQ

CCC(C(=O)NCc1ccncc1)N(c1ccc(OC)cc1)S(C)(=O)=O (stereo not given)
Percent Effect [1]: -4.48%
Percent Effect [2]: 2.67%
Percent Effect [3]: -7.64%
Percent Effect [4]: 14%
Percent Effect [5]: 4.97%
Percent Effect ([6]; 30 µM): 2.7%
Percent Effect ([6]; 33.3 µM): 3.65%
Percent Effect [7]: 2.27%
Percent Effect [8]: 6.36%
Percent Effect [9]: 4.92%
Percent Effect [10]: 8.64%
Percent Effect [11]: -13.6%

Cc1c(C(=O)O)sc2nc(Cc3ccccc3)nc(N)c12
PXC50 ([12]; MAX_EFFECT 1.767676768): < 4
PXC50 ([12]; MAX_EFFECT 2.040816327): < 4
Percent Effect [3]: 4.73%

Cc1nc(NCc2nnc(C)n2C)c2c(CC(C)C)csc2n1
PXC50 ([12]; MAX_EFFECT 10.70496084): < 4
PXC50 ([12]; MAX_EFFECT 13.5770235): < 4
Percent Effect [3]: 1.71%

Cc1ccc(CN2CCC(F)(F)C3(CCN(c4cnccn4)C3)C2)o1 (stereo not given)
PXC50 ([12]; MAX_EFFECT 8.551068884): < 4
PXC50 ([12]; MAX_EFFECT 15.66901408): < 4
Percent Effect [1]: -2.38%
Percent Effect [2]: 2.7%
Percent Effect [3]: 11.5%
Percent Effect [4]: 1.13%
Percent Effect [5]: 0%
Percent Effect ([6]; 33.3 µM): 3.33%
Percent Effect [7]: -3.13%
Percent Effect [8]: 0.47%
Percent Effect [9]: 5.94%
Percent Effect [10]: 3.66%
Percent Effect [11]: -2.36%

Cc1nc(C2CCCN2C(=O)CNS(C)(=O)=O)no1 (stereo not given)
Percent Effect [1]: -2.65%
Percent Effect [2]: 5.33%
Percent Effect [3]: -7.92%
Percent Effect [4]: -1.69%
Percent Effect [5]: -0.876%
Percent Effect ([6]; 30 µM): -12.4%
Percent Effect ([6]; 33.3 µM): 0%
Percent Effect [7]: 10.5%
Percent Effect [8]: 5.88%
Percent Effect [9]: 7.1%
Percent Effect [10]: 18.5%
Percent Effect [11]: -12.8%

COc1ccc(CN2C[C@@H](N(C)Cc3ccco3)[C@H]3OCCC[C@H]32)cc1
Percent Effect [1]: -4.13%
Percent Effect [2]: 5.33%
Percent Effect [3]: 8.07%
Percent Effect [4]: 3.01%
Percent Effect [5]: -5.71%
Percent Effect ([6]; 30 µM): -8.11%
Percent Effect ([6]; 33.3 µM): 0.699%
Percent Effect [7]: 11%
Percent Effect [8]: 9.72%
Percent Effect [9]: 3.19%
Percent Effect [10]: 8.97%
Percent Effect [11]: -3.71%

Reference: ChEMBL document CHEMBL3988442, “University of Dundee, Small-Polar-MMV Screening Library” (2021)
